In the library only some 3.5% were active in any assay of this set; here they are far more common.
Giardia FBPA inh: qHTS Assay for Inhibitors of Fructose-1,6-bisphosphate Aldolase from Giardia Lamblia. purified Giardia FBPA. 290,000 tested, 0.71% active. Potency, µM (series often up to 59.6 µM), hits mostly inhibitors. AID 2451, 2010; note: nearly all actives have a fitted effect of over 55% in size
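Giardia FBPA (40 nM reagent) was preincubated 10 min at RT with compound (up to 57.5 uM final), then substrate plus GAPDH/TPI/NAD/arsenate coupling system with diaphorase/resazurin was added; resorufin fluorescence (525/598 nm) was read after 20 min.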
RE007 growth inh: qHTS Assay for Inhibitors of the HIV-1 protein Vpr. S. pombe RE007 Vpr strain, BacTiter-Glo ATP luminescence, 24 h. Potency, µM (titrated, usually from 92.2 µM), actives largely listed as inhibitors. 360,000 tested, 0.21% active. AID 651644, 2012; active = well fitted falling curve with a large enough effect; inconclusive = small, poorly fitted or top-dose-only effect; inactive = no such curve, though single readings can be large or run the other way; note: nearly all actives have a fitted effect of over 50% in size
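Fission yeast strain RE007, carrying one chromosomally integrated HIV-1 vpr copy, was seeded at OD 0.01 in PMG+AL medium with 23 nL pinned compound. After 24 h at 30 °C and 99% humidity, viability was read by BacTiter-Glo luminescence.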
LmPK inh: qHTS Assay for Inhibitors of Leishmania Mexicana Pyruvate Kinase (LmPK) | purified LmPK, Kinase-Glo ATP luminescence, 1 h | Potency, µM (top dose mostly 57.5 µM), actives largely listed as inhibitors | 290,000 tested, 0.37% active
Target sequence (Q27686 whole entry, looked up): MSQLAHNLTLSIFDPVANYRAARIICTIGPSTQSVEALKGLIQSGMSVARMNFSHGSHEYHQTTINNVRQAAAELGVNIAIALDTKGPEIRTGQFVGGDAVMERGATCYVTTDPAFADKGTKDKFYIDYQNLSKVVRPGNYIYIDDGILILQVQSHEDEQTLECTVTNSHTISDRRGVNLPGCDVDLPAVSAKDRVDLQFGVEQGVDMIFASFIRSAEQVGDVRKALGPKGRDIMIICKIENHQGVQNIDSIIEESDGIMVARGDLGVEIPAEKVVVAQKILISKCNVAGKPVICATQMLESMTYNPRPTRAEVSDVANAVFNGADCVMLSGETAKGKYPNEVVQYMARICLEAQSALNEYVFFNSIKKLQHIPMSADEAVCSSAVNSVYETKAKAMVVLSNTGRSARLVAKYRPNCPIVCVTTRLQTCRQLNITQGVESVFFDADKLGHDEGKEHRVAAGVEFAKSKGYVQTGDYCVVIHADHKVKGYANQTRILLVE
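ATP generated from ADP (0.1 mM) and PEP (0.5 mM) by 0.1 nM LmPK over 1 h at room temperature (pH 7.2 imidazole buffer) was detected by coupled luciferase luminescence. Values were normalized to uninhibited and no-enzyme wells.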
Sm TGR block: qHTS Assay for the Inhibitors of Schistosoma Mansoni Peroxiredoxins | purified TGR, DTNB reduction, TNB absorbance 405 nm | Schistosoma mansoni thioredoxin glutathione reductase (TGR), Q962Y6 | Potency, µM (series often up to 114 µM), actives largely listed as inhibitors | 360,000 tested, 3% active | AID 485364, 2010; note: nearly all actives have a fitted effect of over 60% in size
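First, TGR (20 nM dispensed) and NADPH were mixed with compound. Second, a 15 min room-temperature incubation followed. Third, further NADPH and then DTNB were added to start the reaction. Finally, TNB absorbance was monitored kinetically.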
TbPYK inhibitor: qHTS of Trypanosoma Brucei Inhibitors; pyruvate kinase (Trypanosoma brucei), Q57TT1; TbPYK enzyme, Kinase-Glo Plus ATP luminescence, 45 min; Potency, µM (top dose mostly 76.8 µM), hits mostly inhibitors; 410,000 tested, 0.12% active; note: nearly all actives have a fitted effect of over 50% in size
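TbPYK + substrate in 50 mM TEA pH 7.2, 100 mM KCl, 10 mM MgCl2, 0.05% BSA, 0.01% Tween-20; cpd pinned; ADP 130 uM final; 45 min RT; Kinase-Glo Plus 10 min; luminescence endpoint.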
NS1 function inh: qHTS Assay for Inhibitors of Influenza NS1 Protein Function | Potency, µM (doses to about 46.1 µM) | 270,000 tested, 0.4% active | AID 2326, 2010; calls by dose curve; note: actives are rising curves; nearly all actives have a fitted effect of over 50% in size
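Recovery from NS1-induced slow growth read by OD600 in budding yeast switched to galactose assay medium (pH 6.0, -URA) at 1:100 dilution. Compound 23 nl per well; the matching strain lacking NS1 serves as control.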
Of the large screens only hits and unclear results are named; the others gave an inactive call. Unless noted, calls come from the whole dose curve; as a rule, active = well fitted curve in the direction sought with a large enough effect; inconclusive = small, poorly fitted or top-dose-only effect, or another doubt; inactive = no such curve, though single readings can be large; an effect the other way counts as inactive or inconclusive.

O=C1CC(SCc2nc3ccccc3[nH]2)C(=O)N1c1ccc(F)c(Cl)c1 (stereo not drawn)	Sm TGR block 40µM (no result: TbPYK inhibitor)
Cc1ccc(/C=N/NS(=O)(=O)c2ccc([N+](=O)[O-])cc2)o1	none
c1ccc(-c2nc3nc4ccccc4nc3n2Cc2ccco2)cc1	Sm TGR block 10µM
O=C1C=C(Nc2ccccc2O)c2ccccc2C1=O	Giardia FBPA inh 17.7µM, RE007 growth inh inconclusive
Cc1ccc(S(=O)(=O)c2nc(-c3ccccc3)oc2N2CCC(C(N)=O)CC2)cc1	Sm TGR block 14.1µM
COCc1ccc([C@@H]2C[C@H]3CN(Cc4cccnc4)C(=O)[C@]34CCCN24)o1	Sm TGR block 45µM
C#CCOCCOCCOCCNc1nc(N2CCN(C(=O)CCCCCCCCCCNC(=O)[C@H](CCCCN)n3cc(CCO)nn3)CC2)nc(N2CCN(C(=O)CCCCCCCCCCNC(=O)[C@H](CCCCN)n3cc(CCO)nn3)CC2)n1	Sm TGR block 35µM (no result: Giardia FBPA inh, LmPK inh, NS1 function inh)
Cc1ccc(-n2ncc3c(NCc4ccco4)ncnc32)cc1C	none (no result: NS1 function inh)
O=[N+]([O-])c1ccc(S(=O)(=O)N/N=C/c2ccco2)cc1	none (no result: NS1 function inh)
Cc1cc(C)nc(NN=C2CCCC2)n1	Giardia FBPA inh inconclusive
CCc1nc2sc3ccccc3c(=O)c2c(=O)n1Cc1ccco1	Sm TGR block 35µM, TbPYK inhibitor inconclusive
COc1ccc(C2=NCC(=O)N(CC(=O)NCc3ccco3)c3sc4c(c32)CCCC4)cc1OC	Sm TGR block 22µM
COc1cccc(/C=C/C(=O)c2c(O)cc(C)oc2=O)c1O	none
COc1ccc(S(=O)(=O)Cc2ccc(C(=O)N3CCN(c4ccccn4)CC3)o2)cc1	none
CCOc1ccc(N2C(=O)CC(SCc3nc4ccccc4[nH]3)C2=O)cc1 (stereo not drawn)	RE007 growth inh 10µM, Sm TGR block 45µM
COc1ccccc1S(=O)(=O)Cc1ccc(C(=O)N2CCN(c3ccccn3)CC2)o1	Sm TGR block 28µM
O=C(O)COc1ccccc1/C=N/NC(=O)C(O)c1ccccc1 (stereo not drawn)	none
C#CCOCCOCCOCCNc1nc(N2CCN(C(=O)CCCCCCCCCCNC(=O)[C@H](CCCCN)n3cc(CCO)nn3)CC2)nc(N2CCN(C(=O)CCCCCCCCCCNC(=O)[C@@H]([C@H](C)O)n3cc(C)nn3)CC2)n1	Sm TGR block 18µM (no result: Giardia FBPA inh, LmPK inh, NS1 function inh)
O=C1CC(N2CCC(c3nc4ccccc4o3)CC2)C(=O)N1c1ccc(Cl)c(C(F)(F)F)c1 (stereo not drawn)	RE007 growth inh 28.2µM, Sm TGR block 14.1µM
Cc1nc(N2CCCC2)c2c(C(=O)N3CCN(c4cc(Cl)ccc4C)CC3)c(C)oc2n1	none (no result: Giardia FBPA inh, RE007 growth inh, LmPK inh, NS1 function inh)
Cc1ccc(S(=O)(=O)N/N=C\c2ccc(C)o2)cc1	Sm TGR block 35µM
c1cc2c3c(cccc3c1)NC(c1ccc3c(c1)OCO3)N2	Sm TGR block 18µM
Cc1ccc(S(=O)(=O)c2nc(-c3cccc(C)c3)oc2N2CCN(c3ccccc3)CC2)cc1	none (no result: Giardia FBPA inh, RE007 growth inh, LmPK inh, NS1 function inh)
COc1ccc2c(C(=O)CN3CCSCC3)c[nH]c2c1	none
Brc1ccc(C2Nc3cccc4cccc(c34)N2)s1	Giardia FBPA inh inconclusive, Sm TGR block 20µM
Cc1ccc(NC(=O)c2ccc(-n3cccn3)c([N+](=O)[O-])c2)cc1C	Sm TGR block 11.2µM
COc1ccc(Nc2nnc(-c3ccc(C)c(S(N)(=O)=O)c3)c3ccccc23)cc1	none (no result: Giardia FBPA inh, RE007 growth inh, LmPK inh, NS1 function inh)
COc1ccc(C(=O)CSc2nnc(-c3cc4ccccc4cc3O)n2Cc2ccco2)cc1	Sm TGR block inconclusive
CC(C)CCNC(=O)CN1C(=O)CN=C(c2ccccc2)c2ccccc21	none
COc1ccc(-c2cc3nc(C)c(CCC(=O)Nc4ccc(F)cc4F)c(C)n3n2)c(OC)c1	none (no result: Giardia FBPA inh, RE007 growth inh, LmPK inh, NS1 function inh)
CCOC(=O)c1cnc2c(C)c(Cl)ccc2c1Nc1ccc(N2CCOCC2)cc1	none (no result: Giardia FBPA inh, RE007 growth inh, LmPK inh, NS1 function inh)
CCc1nnc(NC(=O)c2nc(SCc3ccc(F)cc3)ncc2Cl)s1	none (no result: Giardia FBPA inh, RE007 growth inh, LmPK inh, NS1 function inh)
CCOC(=O)c1[nH]c(C)c(CCC(=O)NCc2ccc(OC(C)C)cc2)c1C	none (no result: Giardia FBPA inh, RE007 growth inh, LmPK inh, NS1 function inh)
COc1cc(CNc2ccc3[nH]c(=O)[nH]c3c2)cc(Cl)c1OCC(=O)NC(C)(C)C	Giardia FBPA inh 10µM, Sm TGR block inconclusive
COc1ccc(CCN(Cc2nc3ccccc3c(=O)[nH]2)C(=O)c2ccco2)cc1	none
Cc1cnc(C(=O)Nc2ccccc2-c2ccc(C)o2)cn1	Giardia FBPA inh inconclusive, Sm TGR block 20µM
Cc1ccc(OCC(=O)Nc2ccc3nc(SCC(N)=O)sc3c2)cc1	none (no result: Giardia FBPA inh, RE007 growth inh, LmPK inh, NS1 function inh)
Cc1[nH]c(SCC(=O)Nc2cc(S(C)(=O)=O)ccc2Cl)nc1Cc1ccccc1	Sm TGR block 3.55µM (no result: Giardia FBPA inh, LmPK inh, NS1 function inh)

From PubChem BioAssay
